# Source: PubChem (Broad Institute)
# PvdQ acylase: P. aeruginosa PvdQ acylase inhibitors, primary screen, biochemical, fluorescence, plate reader and imaging, single point; PvdQ acylase [Pseudomonas aeruginosa LESB58]; purified PvdQ acylase; inhibition, % at 10 µM; actives 0.063% (n = 340,000); in the data active = inhibition above about 30%, passing the limit was not always enough; inconclusive = no clear call, values can overlap the other calls;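 also: 0% = vehicle neutral wells and 100% = reference inhibitor wells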
# Vif inh: HIV Vif self-association inhibitors, primary screen, imaging, HEK293T, single point; HEK293T cells, Vif self-association by quenched fluorescence, 24 h; inhibition, % at 7.49 µM; actives 0.35% (n = 340,000); AID 602346, 2012; in the data active = inhibition above about 50%, passing the limit was not always enough; inconclusive = no clear call, values can overlap the other calls; inactive = below about 31%
# N-glyco inh: increase of ERlucT glycosylation luciferase signal, primary screen, N-linked glycosylation inhibitor project, D54 ERlucT cells, luminescence, set 2; D54 ERlucT glycosylation luciferase reporter, 24 h; percent of 100 nM tunicamycin response; reporter increase, % at 12.5 µM; actives 0.23% (n = 360,000); AID 588692, 2011;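 active = mean luciferase reporter signal, scaled so untreated is 0 and the glycosylation-blocking control 100, at or above a set limit in every replicate; inconclusive = mean reaches the limit but not every replicate does; inactive = mean below the limit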;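 also: luciferase carries N-glycosylation sites so blocking glycosylation raises the light; 0% = median of neutral control wells and 100% = median of 100 nM tunicamycin wells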
# Wnt act: Wnt/beta-catenin pathway activators, primary screen, cell-based, plate reader, single point; Wnt/beta-catenin reporter cell assay, activator; actives 1.2% (n = 300,000); AID 743398, 2014; activation, % at 9.35 µM; in the data active = activation above about 30%, passing the limit was not always enough; inconclusive = no clear call, values can overlap the other calls;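 also: 0% = neutral control wells and 100% = positive control wells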
# MITF TRPM1 HTS: activators of MITF-driven TRPM1 promoter reporter, primary screen, cell-based, SK-MEL-5, luciferase, single point; SK-MEL-5 TRPM1-promoter luciferase, 24 h; % of positive control, neutral wells = 0; activation, % at 12.5 µM; actives 0.75% (n = 300,000); AID 588334, 2011;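 active = mean activation of at least 80% with every replicate also reaching 80%; inconclusive = mean reaches 80% but some replicate falls short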;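 also: 0% = neutral control wells and 100% = parthenolide positive control wells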
# esBAF inh: Bmi1 luciferase reporter increase in mESCs, primary screen, esBAF inhibitor project, mouse ES cells, Bmi1 luciferase knock-in, single point; 24 h; 100% = twice the neutral-well signal; reporter increase, % at 12.5 µM; actives 2% (n = 350,000); AID 602393, 2012; in the data active = activation above about 40%; inconclusive = no clear call, values can overlap the other calls;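 also: 0% = median of the plate's neutral control wells and 100% = double that signal; a rise in the Bmi1 reporter signal indicates esBAF inhibition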
# * hit, by the source's call; ? = inconclusive; / = no result shown. In the library only some 2.9% were active in any assay of this set; here they are far more common.
SMILES,PvdQ acylase,Vif inh,N-glyco inh,Wnt act,MITF TRPM1 HTS,esBAF inh
c1ccc2c(c1)NC1(CCCC1)n1c-2nc2ccccc21,7,-6,3,15,?,75*
COc1ccc(N2CCN(C(=O)C3Cc4ccccc4CN3C(=O)c3ccccc3)CC2)cc1 (stereo not drawn),-13,-6,1,16,47,72*
O=C(Nc1ccc(Br)cc1Cl)c1ccc2c(=O)n3c(nc2c1)CCC3,-5,15,2,15,?,/
C/C(=N\NS(=O)(=O)c1ccc([N+](=O)[O-])cc1)c1ccc(NC(=O)c2ccco2)cc1,-12,11,-4,34*,68,0
c1ccc(-c2cncnc2)nc1,-2,0,3,-2,-5,1
Cc1ccc(-c2nnc(Oc3cccc(C)c3)c3ccccc23)cc1,-3,-8,-6,2,41,53*
CCCCC(=O)NCc1ccc2c(c1)cc(C)n2C,3,68*,1,/,/,0
CC(C)c1ccc(NC(=O)CN2C(=O)NC3(CCCCCCC3)C2=O)cc1,-10,12,37*,5,19,-11
C[C@H](CO)N1C[C@H](C)[C@H](CN(C)C)Oc2cc(C3=CCCC3)ccc2S1(=O)=O,/,/,/,/,/,-17
CCCCSc1nnc(-c2ccc(NC(C)=O)cc2)n1C,-7,0,6,/,4,/
Brc1ccc(/C=N/Nc2nc3ccccc3o2)cc1,-8,-6,-1,47*,99*,?
COc1ccc(CCNC(=O)C(=O)NCc2ccccn2)cc1,-4,-18,1,37*,-1,-6
c1ccc2[nH]c(SCC3CCCCO3)nc2c1 (stereo not drawn),-3,4,-7,40*,87*,/
COc1ccc(-c2ccc3c(N)c(C(=O)c4ccc(OC)c(OC)c4)sc3n2)cc1,-2,148*,6,7,-15,11
COc1ccccc1N(O)C1CC(=O)N(c2ccc(Br)cc2)C1=O (stereo not drawn),0,-2,1,9,/,32
CCCN(C)C[C@@H]1Oc2ncc(-c3ccccc3F)cc2C(=O)N([C@H](C)CO)C[C@@H]1C,/,/,/,/,/,-14
C[C@@H]1CN([C@H](C)CO)C(=O)c2cc(NC(=O)Nc3ccc(C(F)(F)F)cc3)ccc2O[C@@H](C)CCCCO[C@@H]1CN(C)S(=O)(=O)c1ccc(Cl)cc1,/,/,/,/,/,2
Cn1cccc1-c1nc2ccc([N+](=O)[O-])cc2[nH]1,13,-6,3,14,99*,?
Cn1cnc([N+](=O)[O-])c1Sc1nc2ccccc2[nH]1,/,5,29*,-5,/,/
S=C(c1ccc(-c2ccccc2Cl)o1)N1CCOCC1,7,/,-1,/,76,31
CCCN(C)C[C@@H]1OCCCC[C@@H](C)Oc2ccc(NS(=O)(=O)c3ccc(Cl)cc3)cc2C(=O)N([C@@H](C)CO)C[C@@H]1C,/,/,/,/,/,0
CC1CCCC(NC(=O)CCN2C(=O)COc3ccccc32)C1C (stereo not drawn),/,50*,0,-3,/,-3
C[C@@H](NC(=O)C[C@H]1C=C[C@H](NC(=O)C2CC2)[C@@H](CO)O1)c1ccccc1,/,/,/,/,/,-1
CCN(CC)CCNc1ccc(CO)c2oc3ccccc3c(=O)c12,/,/,43*,3,/,11
CCc1nc2oc3ccccc3c(=O)c2c(=O)n1Cc1ccccc1,4,2,2,0,-16,/
SMILES,PvdQ acylase,Vif inh,N-glyco inh,Wnt act,MITF TRPM1 HTS,esBAF inh
CC(=O)Nc1ccc2c(c1)Cc1c-2cc(Br)c(N)c1Br,-3,25,-3,8,13,24
O=C1CC(c2ccccc2)Oc2ccc(Cl)cc21 (stereo not drawn),4,-3,4,0,5,/
CN(C)CCCN1C(=O)c2cccc3cccc(c23)C1=O,-12,-3,116*,-1,/,-3
CCCCOC(=O)c1ccc(NC(C)=O)cc1,-4,1,-5,-1,/,20
COc1ccc(OCc2cc(C(=O)N(C)Cc3cnccn3)no2)c(Cl)c1,-16,-2,2,12,68,/
CCc1ccc(NC(=O)C(=S)NC2CCCCC2)cc1,-3,10,-7,-4,119*,30
COc1ccc(NC(=O)CSc2nc(C)cs2)c([N+](=O)[O-])c1,-15,5,0,46*,21,31
CO[C@@H]1CN(C)C(=O)c2cc(NS(=O)(=O)c3cn(C)cn3)ccc2OC[C@H](C)N(CCC(F)(F)F)C[C@@H]1C,/,/,/,/,/,-10
CSCCC1C(C#N)=C(N)Oc2n[nH]c(-c3cccs3)c21 (stereo not drawn),-4,/,-1,10,-1,-10
COc1ccc(-c2nn(-c3ccccc3)cc2C(=O)NC(=S)NNC(=O)c2ccncc2)cc1,-3,60*,-5,-1,-34,-45
C[C@]1(O)CC(=O)C=C[C@H]1Nc1ccccc1,-12,-2,44*,1,-7,2
CCC1CCCCN1CCCNC(=O)c1ccc2nc(N3CCC(C)CC3)sc2c1 (stereo not drawn),9,-8,2,16,-41,58*
Cc1ccc(F)c(CNC(=O)C2(C)CCCN2C(=O)C(C)C)c1F (stereo not drawn),/,4,1,36*,/,-5
CCCNC(=O)N[C@@H]1CC[C@H](CCn2cc(-c3cccc(F)c3)nn2)O[C@H]1CO,/,/,/,/,/,-3
CCCNC(=O)c1cc(C2CCCN(S(=O)(=O)c3cccc4cccnc34)C2)on1 (stereo not drawn),/,73*,0,-4,/,2
CCCn1nnc(NC(=O)c2ccc(-c3ccccc3)cc2)n1,-12,/,-3,29,92*,41*
Cc1ccc2c(c1)c1nc3ccccc3nc1n2CCN1CCOCC1,11,-7,7,/,/,60*
COc1ccccc1C(=O)Nc1nc2cc3c(cc2s1)OCCO3,-17,-1,2,/,12,35
CCOC(=O)CC(=O)COc1nc2cc3c(nc2o1)CCCC3,12,-2,2,0,/,59*
C[C@H]1CN([C@@H](C)CO)S(=O)(=O)c2ccc(C3=CCCCC3)cc2O[C@H]1CN(C)C(=O)Nc1ccc2c(c1)OCO2,/,/,/,/,/,12
O=C(OCc1nc2ccsc2c(=O)[nH]1)c1ccccc1,4,-2,0,4,6,/
Cc1ccc(Cc2cnc(N3C(=N)SC(c4ccccc4)C3=O)s2)cc1 (stereo not drawn),-1,-6,3,2,6,53*
COc1cc(/C=C(/C(=O)c2cccs2)c2nc3ccccc3[nH]2)ccc1O,-10,2,12,/,-44,?
O=C(C[C@H]1CC[C@H](NS(=O)(=O)c2cccc(F)c2)[C@H](CO)O1)NCc1ccc2c(c1)OCO2,/,/,/,/,/,-5
